SW480 rereplic: A quantitative high throughput screen for small molecules that induce DNA re-replication in SW480 colon adenocarcinoma cells | SW480 DNA re-replication, Hoechst DNA content imaging, 48 h | Potency, µM (highest dose often 46.1 µM), for inactives: top-dose re-replication activation, most hits filed as activators | 340,000 compounds, 1.8% hits | AID 624297, 2012; note: % of control where 0% means no effect; nearly all actives have a fitted effect of over 55% in size
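Quantitative HTS format with DMSO vehicle controls; 48 hr drug incubation at 37 C, then 40 min Hoechst staining and scanning imager measurement at 405 nm excitation.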
MCF10A rerep: A quantitative high throughput screen for small molecules that induce DNA re-replication in MCF 10a normal breast cells; 350,000 compounds, 2.9% hits; MCF 10A DNA re-replication, Hoechst nuclear intensity, 48 h; AID 624296, 2012; Potency, µM (doses to about 46.1 µM), without a hit: at the highest dose activity, positive = re-replication, usual class: activators; note: % of control where 0% means no effect; nearly all actives have a fitted effect of over 50% in size
KB-V1 MDR tox: qHTS assay for MDR1-selective chemotherapeutics: Primary screen using the drug-selected MDR subline cells KB-V1; Potency, µM (doses to about 46.1 µM), hits mostly cytotoxic; 400,000 compounds, 3.4% hits; KB-V1 MDR cells viability, CellTiter-Glo, 72 h; note: % is set by controls: 0 for no effect and ±100 for the full control effect; nearly all actives have a fitted effect of over 60% in size
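Potencies derive from concentration-effect curves fitted to normalized luminescence (CellTiter-Glo) of KB-V1 cells treated for 72 h at 37 degrees C in phenol-red-free DMEM containing 10% FBS.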
KB-3-1 tox: qHTS assay for MDR1-selective chemotherapeutics: Primary screen using the parental adenocarcinoma cell KB-3-1; KB-3-1 viability, CellTiter-Glo ATP luminescence, 72 h; Potency, µM (highest dose often 46.1 µM), most hits filed as cytotoxic; 400,000 compounds, 1.4% hits; AID 1347075, 2019; note: % is set by controls: 0 for no effect and ±100 for the full control effect; nearly all actives have a fitted effect of over 60% in size
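Here the drug-naive KB-3-1 line serves as comparator for MDR sub-line selectivity; cells received compound titrations, 72 h at 37 °C, then CellTiter-Glo readout.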
HT1080 IDH1KD tx: qHTS for induction of synthetic lethality in tumor cells producing 2HG: qHTS for the HT-1080-IDH1KD cell line | Potency, µM (titrated, usually from 46.1 µM), for the others: at the highest dose activity, negative = toxicity, actives largely listed as cytotoxic | AID 686971, 2013 | HT-1080 IDH1 knockdown viability, ATP luminescence, 48 h | 360,000 compounds, 2% hits;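 note: 0% = DMSO wells and -100% = cell-free medium wells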
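Knockdown cells (IDH1KD HT-1080) received compounds 2 h after plating at 750 cells/well and were kept 48 h at 37 °C in 5% FBS RPMI. A CellTiter-Glo luminescence read gave % activity for curve fitting.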
HT1080NT lethal: qHTS for induction of synthetic lethality in tumor cells producing 2HG: qHTS for the HT-1080-NT fibrosarcoma cell line. HT-1080-NT fibrosarcoma viability, CellTiter-Glo ATP luminescence, 48 h. Potency, µM (doses to about 46.1 µM), for the others: at the top dose activity, negative = less viability, actives largely listed as cytotoxic. 360,000 compounds, 1.6% hits. AID 686970, 2013;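 note: NT is the 2HG producing partner of a matched IDH1 knockdown line; 0% = DMSO-treated cells and -100% = media-only wells without cells; nearly all actives have a fitted effect of over 55% in size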
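Luminescent CellTiter-Glo readout after 48 hours of compound exposure at 37 degrees C defined viability of HT-1080-NT cells. Activity was normalized to DMSO wells and cell-free media wells; concentration-response curves were fitted and assigned curve classes.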
The depositor's hits bear a star; ! = a repeat was not active; [ ] = dose if it differs, or a comment. Most compounds without a hit are left out; they make up all but 8% or so of the library. Calls come from the whole dose curve; as a rule, active = well fitted curve in the direction sought with a large enough effect; inconclusive = small, poorly fitted or top-dose-only effect, or another doubt; inactive = no such curve, though single readings can be large; an effect the other way counts as inactive or inconclusive. Potency is the fitted concentration of half-maximal effect.

How did CC(C)Cn1c(O)c(/C=C2\C=NN=C2c2ccccc2)sc1=S do in these assays?
SW480 rereplic: inconclusive; MCF10A rerep: 23.1µM*; KB-V1 MDR tox: inconclusive; KB-3-1 tox: inactive; HT1080 IDH1KD tx: 2.7%; HT1080NT lethal: -17.2%

How did Cc1ccc2nc(-c3ccc(NC(=O)CSc4nccc(=O)[nH]4)cc3)sc2c1 do in these assays?
SW480 rereplic: 18.8%; MCF10A rerep: inconclusive; KB-V1 MDR tox: inactive; KB-3-1 tox: inactive; HT1080 IDH1KD tx: -20.3%; HT1080NT lethal: -6.7%

Results for CCOC(=O)c1c(C)c(C(=O)NCc2ccc3c(c2)OCO3)c(C)n1C ?
SW480 rereplic: 0.3%; MCF10A rerep: 0.6%; KB-V1 MDR tox: 18.4µM*; KB-3-1 tox: inactive; HT1080 IDH1KD tx: -2.6%; HT1080NT lethal: -1.9%

What do the screens show for `COc1ccc(-c2cc(C(F)(F)F)n3nc(C(=O)N4CCCCC4)cc3n2)cc1OC`?
SW480 rereplic: inconclusive; MCF10A rerep: -4.5%; KB-V1 MDR tox: 10.3µM*; KB-3-1 tox: inconclusive; HT1080 IDH1KD tx: -6.1%; HT1080NT lethal: 0.7%

What do the screens show for `CN(CC(=O)NC(=O)NCc1ccccc1)CC(=O)Nc1ccc(Cl)c(C(F)(F)F)c1`?
SW480 rereplic: -46.3%; MCF10A rerep: inconclusive; KB-V1 MDR tox: inconclusive; KB-3-1 tox: inconclusive; HT1080 IDH1KD tx: inconclusive; HT1080NT lethal: 18.4µM*

How did NC(Cc1ccc(Cl)cc1)c1csc(NC(=O)NCCc2ccccc2)n1 (configuration not stated) do in these assays?
KB-V1 MDR tox: inactive; KB-3-1 tox: inconclusive; HT1080 IDH1KD tx: inconclusive; HT1080NT lethal: 16.4µM*

Results for COc1ccccc1-c1ccc2c(c1)C(C)(Cc1cccc(F)c1)C(=O)N2 (configuration not stated) ?
KB-V1 MDR tox: 20.6µM*; KB-3-1 tox: inconclusive; HT1080 IDH1KD tx: inconclusive; HT1080NT lethal: inconclusive

What do the screens show for `COc1ccc(-c2cn3cc(C(=O)NN)ccc3n2)cc1`?
SW480 rereplic: -9.8%; MCF10A rerep: -0.9%; KB-V1 MDR tox: inactive; KB-3-1 tox: inactive; HT1080 IDH1KD tx: inconclusive; HT1080NT lethal: inconclusive

Results for N#CCC(=O)N/N=C/c1c2ccccc2cc2ccccc12 ?
SW480 rereplic: inconclusive; MCF10A rerep: 18.4µM*; KB-V1 MDR tox: inactive; KB-3-1 tox: inactive; HT1080 IDH1KD tx: -14.3%; HT1080NT lethal: -11.1%

How did O=C(/C=C/c1ccc[nH]1)c1ccccc1 do in these assays?
SW480 rereplic: -23.0%; MCF10A rerep: -22.0%; KB-V1 MDR tox: inactive; KB-3-1 tox: inactive; HT1080 IDH1KD tx: -7.1%; HT1080NT lethal: 6.3%

How did COc1cc(N2C(=O)c3ccccc3C2=O)c(Cl)cc1C(=O)OCC(=O)N(C)C do in these assays?
SW480 rereplic: -2.9%; MCF10A rerep: -6.9%; KB-V1 MDR tox: inactive; KB-3-1 tox: inactive; HT1080 IDH1KD tx: 6.5%; HT1080NT lethal: 11.3%

What do the screens show for `O=C(O)CCCCCCCCc1cn(Cc2ccc(C(=O)c3ccccc3)cc2)nn1`?
SW480 rereplic: 5.8µM*; MCF10A rerep: inconclusive; KB-V1 MDR tox: 9.2µM*!; KB-3-1 tox: 4.61µM*!; HT1080 IDH1KD tx: 4.61µM*; HT1080NT lethal: 3.66µM*

How did CCOC(=O)c1c(C)n(-c2ccc(C)cc2)c2c(C(C(C)=O)C(=O)O)c(Br)c(O)c(O)c12 (configuration not stated) do in these assays?
SW480 rereplic: inconclusive; MCF10A rerep: 29.6%; KB-V1 MDR tox: inactive; KB-3-1 tox: inactive; HT1080 IDH1KD tx: -18.6%; HT1080NT lethal: inconclusive

How did CN(CC(=O)NCCc1ccc(S(N)(=O)=O)cc1)CC(=O)Nc1ccccc1Cl do in these assays?
SW480 rereplic: -3.5%; MCF10A rerep: -5.2%; KB-V1 MDR tox: inactive; KB-3-1 tox: inactive; HT1080 IDH1KD tx: -1.1%; HT1080NT lethal: -0.3%

How did CS(=O)(=O)N(Cc1ccc(Cl)cc1)c1ccc(C(=O)Nc2cccnc2)cc1 do in these assays?
SW480 rereplic: -1.1%; MCF10A rerep: 15.6%; KB-V1 MDR tox: 20.6µM*; KB-3-1 tox: inconclusive; HT1080 IDH1KD tx: inconclusive; HT1080NT lethal: -10.0%

What do the screens show for `COC(=O)c1cc2oc3ccccc3c2n1CC(=O)Nc1ccc(N(C)C)cc1`?
KB-V1 MDR tox: inconclusive; KB-3-1 tox: inactive

Results for COc1ccc(C2C=C(c3ccccc3)Nc3nnnn32)cc1 (configuration not stated) ?
SW480 rereplic: 14.4%; MCF10A rerep: 3.5%; KB-V1 MDR tox: inactive; KB-3-1 tox: inactive; HT1080 IDH1KD tx: -0.8%; HT1080NT lethal: 9.4%

How did CCC1CCCCN1CCCNC(=O)c1ccc2nc(N3CCC(C)CC3)sc2c1 (configuration not stated) do in these assays?
SW480 rereplic: 18.4µM*; MCF10A rerep: 20.2%; KB-V1 MDR tox: inactive; KB-3-1 tox: inconclusive; HT1080 IDH1KD tx: inconclusive; HT1080NT lethal: inconclusive

Results for CC(C)Cn1c(CN(C)Cc2ccccc2)nc2c1c(=O)n(C)c(=O)n2C ?
SW480 rereplic: 0.1%; MCF10A rerep: 12.6%; KB-V1 MDR tox: inactive; KB-3-1 tox: inactive; HT1080 IDH1KD tx: -4.8%; HT1080NT lethal: -1.1%

Results for Cn1nc(-c2ccc(N3CCCCC3)c(NC(=O)c3ccco3)c2)c2ccccc2c1=O ?
SW480 rereplic: -2.5%; MCF10A rerep: inconclusive; KB-V1 MDR tox: inconclusive; KB-3-1 tox: 8.2µM*; HT1080 IDH1KD tx: 13.7%; HT1080NT lethal: 11.7%

How did Cc1ccc(Nc2nc(NCC3CC3)nc3ccsc23)c(C)c1 do in these assays?
KB-V1 MDR tox: inconclusive; KB-3-1 tox: 20.6µM*; HT1080 IDH1KD tx: 6.51µM*; HT1080NT lethal: 11.6µM*

How did Cc1ccc(/C=C/C(=O)OCC(=O)Nc2cccc(S(=O)(=O)N(C)C)c2)o1 do in these assays?
SW480 rereplic: -5.6%; MCF10A rerep: -1.3%; KB-V1 MDR tox: inactive; KB-3-1 tox: inactive; HT1080 IDH1KD tx: 8.3%; HT1080NT lethal: 9.7%

What do the screens show for `Fc1cccc(Cl)c1C1Nc2cccc3cccc(c23)N1`?
SW480 rereplic: 8.0%; MCF10A rerep: 14.1%; KB-V1 MDR tox: inconclusive; KB-3-1 tox: inactive; HT1080 IDH1KD tx: -2.9%; HT1080NT lethal: -1.3%

Results for O=C1c2ccccc2NC(c2cccc(Cl)c2)N1N=C1CCCCCC1 (configuration not stated) ?
SW480 rereplic: -1.9%; MCF10A rerep: 26.7%; KB-V1 MDR tox: 25.9µM*; KB-3-1 tox: inconclusive; HT1080 IDH1KD tx: 7.6%; HT1080NT lethal: 15.4%

Results for Cc1onc(-c2ccccc2)c1C(=O)N1CCN(S(=O)(=O)c2ccc(OC(F)(F)F)cc2)CC1 ?
SW480 rereplic: -20.5%; MCF10A rerep: -25.2%; KB-V1 MDR tox: inactive; KB-3-1 tox: inactive; HT1080 IDH1KD tx: -9.8%; HT1080NT lethal: -1.0%

High-throughput results as filed in PubChem BioAssay.
